Only some compounds are listed: those with a hit (about 4.2% of all), similar ones and a draw of the others.
SMARCA2 act: activators of SMARCA2 function. actives 1% (n = 370,000). AID 652017. activation, % at 9.1 µM. MG213 cells, MMTV-luciferase reporter, dexamethasone, overnight; in the data active means activation above about 7.8%
hcDAF-12 act: H. contortus DAF-12 activation, primary screen | HEK293 hcDAF-12 lit1-tk-luc reporter, luminescence; 0% DMSO, 100% Δ7-dafachronic acid | activation, % at 6.8 µM | actives 1.4% (n = 370,000) | AID 652067;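 active means activation above the mean of all tested compounds plus 3 SD, cut at about 5.5% in these data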
hgDAF12 agonist: activates the H. glycines DAF-12 receptor ligand-binding domain. activation, % at 6.8 µM. HEK293 GAL4-hgDAF12 UAS-luciferase reporter, agonist luminescence; normalized to butyrate control. actives 1.8% (n = 370,000). AID 687014;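 active means activation above a cutoff set at the mean of all screened compounds plus 3 SD, cut at about 10% in these data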
DAX1 StAR inh: blocks DAX1 repression of SF-1 activated StAR promoter. actives 1.1% (n = 370,000). AID 652010. inhibition, % at 6.8 µM. HEK293T StAR-luciferase reporter, SF-1/DAX-1 repression relief;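 active means inhibition above the mean over all tested compounds plus 3 SD, cut at about 3.6% in these data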;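 further: higher inhibition means more luminescence from relief of DAX-1 repression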
ssDAF-12 act: S. stercoralis DAF-12 activation, primary screen | actives 1% (n = 370,000) | HEK293 ssDAF-12/GRIP1 lit1-tk-luc reporter, luminescence; % of 3 µM dafachronic acid response | activation, % at 6.8 µM;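 active means activation above the mean over all tested compounds plus 3 SD, cut at about 0.9% in these data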
hgDAF12 conf: hgDAF-12 agonism, confirmation assay; actives 80% (n = 3,300); AID 743050; shares compounds with hgDAF12 agonist; activation, % at 6.8 µM; HEK293 GAL4-hgDAF12 luciferase reporter, agonist mode; percent of butyrate response;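 active means mean activation over triplicate wells above the hit cutoff derived from the earlier primary screen, cut at about 11% in these data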
LXR ag 2: activates human LXR-beta, counter-screen for DAF-12 agonists; 3,300 tested, under 10 active; HEK293 Gal4-LXR luciferase reporter, 24 h; AID 743051; activation, % at 6.8 µM; shares compounds with hgDAF12 agonist;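 active means mean activation of the triplicate above a set limit carried over from the primary screen, none filed active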
Target sequence (P55055 whole entry, looked up, the tested form may be a part): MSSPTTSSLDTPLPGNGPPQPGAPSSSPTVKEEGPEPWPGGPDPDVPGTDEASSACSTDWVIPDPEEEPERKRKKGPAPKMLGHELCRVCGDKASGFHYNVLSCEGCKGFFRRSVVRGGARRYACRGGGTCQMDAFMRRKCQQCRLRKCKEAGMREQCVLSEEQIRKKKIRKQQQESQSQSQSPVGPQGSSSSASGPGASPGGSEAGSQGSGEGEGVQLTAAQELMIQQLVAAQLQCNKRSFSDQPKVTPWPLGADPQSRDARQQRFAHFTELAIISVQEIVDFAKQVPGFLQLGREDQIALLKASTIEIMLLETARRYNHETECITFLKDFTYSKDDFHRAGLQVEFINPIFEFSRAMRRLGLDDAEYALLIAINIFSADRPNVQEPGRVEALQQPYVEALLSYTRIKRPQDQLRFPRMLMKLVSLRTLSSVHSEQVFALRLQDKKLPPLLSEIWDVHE
Hits are given with their value; - = inactive; . = no result shown.

SMILES	SMARCA2 act	hcDAF-12 act	hgDAF12 agonist	DAX1 StAR inh	ssDAF-12 act	hgDAF12 conf	LXR ag 2
Cc1ccc(/C=N/NC(=O)c2c(C)nc3ccc(Cl)cn23)cc1	-	-	-	-	-	.	.
COC(=O)[C@@H]1[C@H](O[Si](C)(C)C(C)(C)C)[C@H]2O[C@H]2C[C@H]1S(=O)(=O)c1ccccc1	.	-	-	.	-	.	.
O=C(OCc1cn(Cc2cccc(F)c2F)nn1)N1CCCC1	-	-	-	-	-	.	.
O=C(CCC(=O)c1cccs1)Nc1nnc(C2CC2)s1	-	-	-	-	-	.	.
O=C(CNC(=O)c1cccs1)c1ccc(Br)cc1	-	-	15	-	-	14	-
CC(C)CC1OC(C)CC2=C1C(=O)OC(C)(C)O2 (stereo unspecified)	-	-	-	-	-	.	.
Cc1nc(OCC(C)C)c2sc3nc4c(cc3c2n1)COC(C)(C)C4	-	-	-	-	-	.	.
COc1ccc(-n2c(C)cc(/C=C(\C#N)C(=O)NCc3ccco3)c2C)cc1	-	-	-	-	-	.	.
O=C(Nc1cc(-c2ccccc2)[nH]n1)c1ccccc1	-	-	14	-	-	16	-
Cc1cc(C)cc(OCC(C)CN2CCC(C(O)(c3ccccc3)c3ccccc3)CC2)c1 (stereo unspecified)	-	-	-	-	-	.	.
CC(=O)c1ccc(N=Nc2ccc(N(C)C)cc2)cc1	-	-	13	-	1.0	12	-
COc1cc(/C=N/N2CCOCC2)ccc1OCc1ccccc1	-	-	18	-	-	-	-
O=C(NCc1ccccc1)OC1CCC12CCC(c1ccccc1)CC2 (stereo unspecified)	.	-	-	.	-	.	.
NC(=O)c1ncn([C@@H]2O[C@H](C(=O)N[C@H](Cc3ccccc3)C(=O)N3CCN(c4ccc(Cl)cn4)CC3)[C@@H](O)[C@H]2O)n1	-	-	-	-	-	.	.
CN(C)c1ccc(/C=N/NC(=S)NCc2ccco2)cc1	-	-	-	-	-	.	.
O=C(CSc1nc2ccccc2n1Cc1ccccc1)NN=C/C=C/c1ccccc1	-	-	-	-	-	.	.
Cc1cccc(NC(=O)c2ccc(N3CCOCC3)c([N+](=O)[O-])c2)n1	-	-	14	-	-	-	-
Cc1nc2c(ccc3nc(NC(=O)C4CC4)sc32)s1	-	-	14.8	-	-	12.3	-
O=C(/C=C/c1ccc(Br)o1)Nc1nccs1	-	5.8	14	-	-	15	-
C#CCSc1nnnn1-c1cccc(Cl)c1	-	-	-	-	-	.	.
O=C1CC(/C=C/c2ccc(Cl)cc2)=Nc2ccccc2N1	-	-	17	-	-	-	-
Cn1c(SCc2ccccc2Cl)nc2ccccc21	-	-	14	-	-	15	-
O=C1NC[C@@H](CCCCN2CCN(CCC3CCCCC3)C(=O)C2=O)N(CC2CCCCC2)C1=O	-	-	-	-	-	.	.
O=c1cc(-c2ccccc2)oc2cc(O)ccc12	-	-	15	4.5	-	12	-
O=c1cc(-c2ccc(O)cc2)oc2cc(O)cc(O)c12	-	-	18	3.8	-	-	-
SMILES	SMARCA2 act	hcDAF-12 act	hgDAF12 agonist	DAX1 StAR inh	ssDAF-12 act	hgDAF12 conf	LXR ag 2
O=C(O)c1ccc(NC(=S)NC(=O)c2ccc3ccccc3c2)cc1	-	-	-	-	-	.	.
CC(=O)N1CCc2cc(N=NC3=C(O)CC(C)(C)CC3=O)ccc21	-	-	15	3.9	-	17	-
CCCCN1C(=O)/C(=C/C=C2\SCCN2C)SC1=S	-	-	14	-	-	-	-
Cc1ccc(NC(=O)C(=O)N2CCCC2)cc1Cl	-	-	15	-	-	13	-
O=C(O)CCS(=O)(=O)c1ccccc1Cl	-	-	17	-	-	-	-
O=C(Nc1ccc(N2CCCC2)c(Cl)c1)c1cccs1	-	-	20	4.0	-	19	-
Cc1ccccc1Cn1cc(COC(=O)Nc2ccc(F)cc2)nn1	-	-	-	-	-	.	.
CCCNC(=O)C1CC(=O)N(c2ccc(OCc3ccc(Cl)cc3)cc2)C1 (stereo unspecified)	-	-	14.8	-	-	15.6	-
Cc1ccc(-c2nc3ccc(Cl)cc3n2OC(C)C(=O)O)cc1 (stereo unspecified)	-	-	23	-	-	13	-
CCc1ccc(-c2cc(C(=O)N/N=C/c3ccco3)[nH]n2)cc1	-	-	13.7	-	-	-	-
O=S1(=O)CCOCC(CO)N1Cc1cccc(Br)c1 (stereo unspecified)	-	-	-	-	-	.	.
CC(=O)NC(CC(=O)OCC(=O)NCCc1ccccc1)c1ccccc1 (stereo unspecified)	-	-	-	-	-	.	.
O=C(N/N=C/c1cc(O)ccc1[N+](=O)[O-])c1ccc2c(c1)OCCO2	-	-	18	3.6	-	14	-
COC(=O)[C@]12C[C@H](CC(=O)NCc3ccc(C)o3)C(=O)N(CCC3=CCCCC3)C1=C[C@H](COCc1ccccc1)O[C@@H]2C	-	-	-	-	-	.	.
COc1ccccc1Oc1ccc(N/C=C/C(=O)c2ccco2)cc1	-	-	-	-	-	.	.
NNC(=O)c1ccc2nc(-c3ccc(Br)cc3)cn2c1	-	-	15	-	-	18	-
O=C(NCCC1=CCCCC1)Nc1ccc2nsnc2c1	-	5.9	20	3.8	-	14	-
O=C(CSc1nnc(-c2cccs2)n1Cc1ccco1)Nc1ccc(Oc2ccccc2)cc1	-	-	-	-	-	.	.
O=C(c1cc(COc2ccc(F)cc2Cl)on1)N1CCCCCC1	-	-	-	-	-	.	.
CCCOc1cccc(C(=O)Nc2ccc3c(c2)OCCO3)c1	-	6.3	19	-	-	20	-
COc1cc(-c2nc(-c3cccnc3)no2)cc(OC)c1OC	-	-	-	-	-	.	.
CC(C)Cc1ccc(/C=C/C(=O)NC2CC2)cc1	-	-	13	-	-	12	-
O=C(CSC1CCc2ccccc21)NNC(=O)Nc1ccc(Cl)cc1 (stereo unspecified)	-	6.5	16	-	-	-	-
Cc1cccc(NC(=O)COc2ccc(Br)cc2/C=N/O)c1	-	-	15	-	-	11	-
Cc1cccc(C)c1NC(=O)COn1nnc2ccc(C(F)(F)F)cc21	-	-	-	-	-	.	.
SMILES	SMARCA2 act	hcDAF-12 act	hgDAF12 agonist	DAX1 StAR inh	ssDAF-12 act	hgDAF12 conf	LXR ag 2
Clc1ccc([C@H]2OC[C@@]3(CNCCN4CCOCC4)CS[C@H](c4ccc(Cl)cc4)N23)cc1	-	-	-	-	-	.	.
O=S1(=O)c2ccc(Br)cc2OC[C@@H](Cc2ccccc2)N1Cc1cn(Cc2ccc(F)cc2)nn1	-	-	-	-	-	.	.
COC(=O)c1cc2c(c3c4ccccc4n(S(=O)(=O)c4cccc(C)c4)c13)C(=O)N(Cc1ccccc1OC)C2	-	-	-	-	-	.	.
Cc1c(C2N3CC4(C)CN2CC(C)(C3)C4=O)c2ccccc2n1C (stereo unspecified)	-	-	-	-	-	.	.
Cc1cc(NC(=O)c2noc3c2CCc2ccccc2-3)no1	-	-	-	-	-	.	.
CC(C)(C)c1ccc(NC(=O)c2ccc(=O)[nH]n2)cc1	-	-	17	-	-	14	-

From PubChem
